JMJD2A Tudor inh = JMJD2A Tudor domain (human) inhibition | O75164 | AlphaScreen JMJD2A-Tudor / H3K4me3 peptide binding | Potency, µM (series often up to 114 µM), actives largely listed as inhibitors | actives 4.4% (n = 390,000); also: nearly all actives have a fitted effect of over 50% in size
G9a block = G9a (human) methyltransferase inhibition; Q96KQ7; G9a H3K9 monomethylation, AlphaScreen, 2 h; Potency, µM (doses to about 102 µM), usual class: inhibitors; actives 8.8% (n = 350,000); AID 504332; also: nearly all actives have a fitted effect of over 75% in size
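Chemiluminescent proximity detection of H3K9 monomethylation, read after 10 min bead incubation in the dark. Reaction: 20 nM G9a, 500 nM biotin-H3K9 peptide, 20 uM SAM cofactor, 2 h, room temperature, following 15 min enzyme-compound preincubation.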
HP1b chromo inh = blocks HP1-beta chromodomain binding to methylated histone tails; P83916; AlphaScreen HP1-beta / biotin-H3K9me3 peptide binding; Potency, µM (top dose mostly 114 µM), most hits filed as inhibitors; actives 0.56% (n = 390,000); AID 540317; also: nearly all actives have a fitted effect of over 70% in size
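HP1-beta protein (50 nM final) preincubated 30 min at room temperature with biotinylated H3(1-18)K9me3 peptide (50 nM) in PBS pH 7.4, 0.01% Tween-20, then compound added for 30 min. AlphaScreen streptavidin donor/nickel chelate acceptor beads (10 ug/mL final), 30 min dark, luminescence read.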
BAZ2B inh = blocks human BAZ2B; Potency, µM (series often up to 114 µM), usual class: inhibitors; AID 504333; Q9UIF8; actives 4.4% (n = 360,000); AlphaScreen BAZ2B-H3K14Ac peptide displacement; also: nearly all actives have a fitted effect of over 60% in size
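BAZ2B 50 nM plus b-H3(5-23)K14Ac 50 nM, PBS pH 7.4/0.01% Tween-20, 30 min RT; compound added (max 110 uM), 30 min RT; streptavidin donor/Ni-chelate acceptor beads 10 ug/mL final, 20 min dark; AlphaScreen read.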
TDP1 inh = TDP1 (human) enzyme inhibition. actives 0.28% (n = 350,000). Potency, µM (series often up to 130 µM), usual class: inhibitors. AID 485290. Q9NUW8. recombinant TDP1, AlphaScreen DNA substrate cleavage; also: nearly all actives have a fitted effect of over 40% in size
Target sequence (Q9NUW8 whole entry, looked up): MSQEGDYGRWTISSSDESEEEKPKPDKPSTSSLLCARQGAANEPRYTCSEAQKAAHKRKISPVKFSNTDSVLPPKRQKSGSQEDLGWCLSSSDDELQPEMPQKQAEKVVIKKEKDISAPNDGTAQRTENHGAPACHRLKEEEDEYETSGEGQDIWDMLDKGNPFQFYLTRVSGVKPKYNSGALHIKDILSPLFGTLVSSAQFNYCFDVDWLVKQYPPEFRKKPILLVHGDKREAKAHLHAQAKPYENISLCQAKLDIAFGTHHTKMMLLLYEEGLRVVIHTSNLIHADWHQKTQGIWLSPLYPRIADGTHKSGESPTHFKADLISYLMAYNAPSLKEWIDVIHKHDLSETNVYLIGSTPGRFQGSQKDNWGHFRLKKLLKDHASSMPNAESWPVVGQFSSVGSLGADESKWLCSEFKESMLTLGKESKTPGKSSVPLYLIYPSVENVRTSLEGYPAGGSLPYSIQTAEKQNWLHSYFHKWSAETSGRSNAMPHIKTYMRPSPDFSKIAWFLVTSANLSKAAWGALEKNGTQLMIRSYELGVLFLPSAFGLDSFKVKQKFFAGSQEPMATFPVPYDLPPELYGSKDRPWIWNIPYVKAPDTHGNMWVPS
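Recombinant E. coli-expressed Tdp1 (1 nM) preincubated with compound 15 min at RT, then 5'-biotin/3'-phosphotyrosine-FITC DNA substrate (15 nM) added for 5 min. AlphaScreen beads (10 ug/ml) added, 10 min RT; tyrosine-FITC cleavage read as signal loss.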
Sfp inh = blocks B. subtilis Sfp PPTase activity; Q9F4F7; Biochemical Sfp PPTase activity, qHTS; Potency, µM, hits mostly inhibitors; actives 3.5% (n = 310,000);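 also: the enzyme is Sfp with the accession as filed and its product quenches rhodamine fluorescence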
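Fluorescence-quenching assay with 15 nM Sfp, 5 uM rhodamine-CoA and 12.5 uM BHQ-2-labelled ybbR peptide in pH 7.6 Hepes/MgCl2 buffer. Enzyme was pre-incubated with compound for 15 min at room temperature. Rate was taken from the 30-min fluorescence change (525/598 nm).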
Of the large screens only hits and unclear results are named; the others gave an inactive call. This is a sample that favours compounds with a hit; in the whole collection about 12% have one here. Calls follow the shape of the dose curve; as a rule, active = well fitted curve in the direction sought with a large enough effect; inconclusive = small, poorly fitted or top-dose-only effect, or another doubt; inactive = no such curve, though single readings can be large; an effect the other way counts as inactive or inconclusive.

CN(CC(=O)Nc1ccc(N2CCOCC2)cc1)C(=O)CSc1ccc(Br)cc1	TDP1 inh 89.1µM (no result: G9a block)
COc1ccc(N2CCN(C(=O)c3ccc(NS(=O)(=O)c4cccc(F)c4)cc3)CC2)cc1	JMJD2A Tudor inh inconclusive, G9a block inconclusive, BAZ2B inh inconclusive
Cc1ccc(CNC(=O)c2cc3c(-c4ccc(Cl)cc4)nn(C)c3s2)o1	G9a block 50.1µM, Sfp inh inconclusive
COc1ccc(N2CCN(CCNC(=O)Nc3ccc(C)c(Cl)c3)CC2)cc1	G9a block 25.1µM (no result: TDP1 inh)
CCOc1ccc(NC(=O)CN(C)C(=O)C(C)N2C(=O)c3ccccc3C2=O)cc1OCC (centres undefined)	none (no result: Sfp inh)
CC(=O)c1cccc(NC(=O)c2sc(-n3nc(C)c(CCC(C)C)c3C)nc2C)c1	none (no result: Sfp inh)
CCOc1cc(/C=N/N=C2/NC(=O)C(CC(=O)O)S2)ccc1OCc1ccc(Cl)cc1Cl (centres undefined)	JMJD2A Tudor inh 39.8µM, HP1b chromo inh 44.7µM, BAZ2B inh 28.2µM, TDP1 inh 20µM (no result: G9a block)
COc1ccc(-c2nc(-c3ccc(Br)o3)no2)cc1OC	none
O=CNCCCc1nc2ccccc2n1CCc1ccccc1	none (no result: TDP1 inh)
COc1cc(/C=C(\C#N)c2nc3ccccc3s2)cc([N+](=O)[O-])c1O	JMJD2A Tudor inh 11µM, G9a block 16µM, HP1b chromo inh 20µM, BAZ2B inh 13µM
CO[C@@H]1COC(=O)C/C=C\[C@@H](C)[C@H](OC)COC(=O)[C@@H](C)COC(=O)C/C=C\[C@H]1C	none (no result: JMJD2A Tudor inh, G9a block, HP1b chromo inh, BAZ2B inh)
O=C(NNS(=O)(=O)c1ccccc1Cl)C1COc2ccccc2O1 (centres undefined)	none (no result: G9a block, BAZ2B inh, Sfp inh)
CN(C)S(=O)(=O)c1ccc2c(c1)c(=O)c(C(=O)NCCCN1CCCCCC1)cn2C	G9a block 45µM
CC1(C)Cc2c(ccc3ccccc23)C(=O)N1	none
CCCCN(C(=O)c1cc2c(s1)CCC2)c1c(N)n(CC(C)C)c(=O)[nH]c1=O	BAZ2B inh inconclusive (no result: Sfp inh)
COc1ccc2nc3cc(Cl)ccc3c(C#N)c2c1	G9a block 50µM
COc1ccc([C@H]2[C@H](C(=O)OC(C)(C)C)N3N=Cc4ccccc4C3C23C(=O)c2ccccc2C3=O)cc1OC (some centres undefined)	JMJD2A Tudor inh inconclusive, G9a block inconclusive, BAZ2B inh 18µM
CCN(CC(=O)NCc1ccc(F)cc1)C(=O)c1cc2ccccc2o1	none
CC1CC2=C(NC(=S)NC2c2ccc(F)cc2)/C(=C/c2ccc(F)cc2)C1 (centres undefined)	G9a block 25.1µM, BAZ2B inh inconclusive
COCCNC(=O)c1ccc(N2CCCCC2)c(NS(=O)(=O)c2ccc(C)cc2)c1	G9a block inconclusive, Sfp inh inconclusive
O=C(Nc1ccc(F)cc1)c1nc[nH]c1C(=O)O	JMJD2A Tudor inh 10µM, BAZ2B inh 4.5µM (no result: TDP1 inh)
O=C1/C(=C\c2ccco2)SC(=S)N1Cc1ccccc1	JMJD2A Tudor inh 50µM, HP1b chromo inh inconclusive, BAZ2B inh 11µM, Sfp inh inconclusive
c1ccc2sc(NCC3CCCO3)nc2c1 (centres undefined)	none
O=C(NCc1ccco1)/C(=C/c1ccccc1)NC(=O)c1ccco1	none
CCN(CC)CCCN(C(=O)c1ccccc1F)c1nc(-c2ccc(OC)cc2)cs1	JMJD2A Tudor inh inconclusive, BAZ2B inh inconclusive (no result: G9a block, TDP1 inh)
CCOC(=O)c1c(NC(=O)CC)sc(C(=O)NC2CCCC2)c1C	none
COc1ccc(-c2csc(N(CCCN(C)C)C(=O)c3ccc(C)cc3)n2)cc1	JMJD2A Tudor inh inconclusive, G9a block 79.4µM, BAZ2B inh inconclusive (no result: TDP1 inh)
CCCCC/C=C\C/C=C\C/C=C\C/C=C\CCCC(=O)C(F)(F)F	Sfp inh 28µM (no result: JMJD2A Tudor inh, HP1b chromo inh, BAZ2B inh)
O=C1NC(=O)[C@@H]2C3c4ccccc4C=CN3[C@H](C(=O)c3cccs3)[C@H]12 (some centres undefined)	G9a block 10µM, Sfp inh 79µM (no result: JMJD2A Tudor inh, HP1b chromo inh)
CN(C)c1ccc(NC(=O)c2cnsn2)cc1	JMJD2A Tudor inh inconclusive, G9a block 50µM
